Data taken from PubChem BioAssay AID1259422 (The Scripps Research Institute Molecular Screening Center, 2018).
Out of some 640,000 compounds screened, about 9,300 (1.5%) were called active. This excerpt belongs to a sample that is enriched for actives. Unmarked numbers belong to inactive results. Cut-off read from the data, not from the text of the source: active = inhibition above about 32%; inactive = the rest.

Experiment: TEAD-YAP interaction inhibition, primary screen, TEAD-YAP interaction inhibitor project, luminescence, HEK-TIYL cells (AID 1259422);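 note: 0% = median of test compound wells and 100% = reference inhibitor wells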
Settings: TEAD-Gal4/YAP UAS-luciferase luminescence, at 9.12 µM, hits give high values

| Structure (SMILES) | inhibition |
| --- | --- |
| COc1ccc(N2C(=O)CSC2c2ccc(C)cc2)cc1 (stereo not given) | 1.91% |
| CCOC(=O)c1ccc(NC(=O)COc2c(Br)cc(C=O)cc2OC)cc1 | -2.35% |
| CC1CC1c1ccc(/C=C(\C#N)C(=O)Nc2cccc([N+](=O)[O-])c2)o1 (stereo not given) | -64.5% |
| O=S(=O)(c1ccc(F)c(Cl)c1)N1CCC(Cn2cnc3ccccc32)CC1 | 7.12% |
| CC(CCc1ccco1)NC(=O)C1CCN(c2nc3ccccc3n2C)CC1 (stereo not given) | 9.58% |
| OC1(c2cccnc2)CCN(Cc2nc(N3CCOCC3)c3cc(Cl)ccc3n2)CC1 | -1.26% |
| Cc1cccc(Oc2ccc(NC(=O)c3cc(-c4ccccc4)nc4ccc(C)cc34)cc2)c1 | -0.69% |
| CC1CN(Cc2cccc3ncccc23)Cc2ccccc2O1 (stereo not given) | -3.29% |
| CCCN(CCC)S(=O)(=O)c1ccc2[nH]c(=O)ccc2c1 | -11.6% |
| CCOC(=O)C1=C(C)NC2=C(C(=O)c3ccccc32)C1c1cc(Br)c(OC)c(OC)c1 (stereo not given) | 57.2% (active) |
| Cc1csc(NC(=O)/C=C/c2ccc(F)cc2)n1 | -40.2% |
| c1ccc(Nc2nccc(Nc3ccc(N4CCOCC4)cc3)n2)cc1 | 16.2% |
| N#CC1(NS(=O)(=O)c2cc([N+](=O)[O-])ccc2Cl)CCCCC1 | -2.76% |
| CN(C)c1cc(F)cc(-c2ccnc(Nc3ccc(-n4cnc(N5CCOCC5)n4)cc3)n2)c1 | -6.66% |
| COc1ccccc1NC(=O)COC(=O)C(C)N1C(=O)C(=O)c2ccccc21 (stereo not given) | 13.1% |
| COC(=O)c1c(C)oc2c1cc(NS(=O)(=O)c1ccc(Cl)cc1)c1ccccc12 | 11.4% |
| O=C1CSC(c2ccc(F)c(F)c2)N1c1ccc(Br)cc1 (stereo not given) | -4.77% |
| O=C1NC(=Nc2ccc(F)cc2)S/C1=C\c1cccs1 | 7.85% |
| c1ccc2c(NCCNc3ncnc4sccc34)cccc2c1 | 52.2% (active) |
| COc1ccc(C(C)=O)c(OC(=O)Cc2cc(OC)c(OC)c(OC)c2)c1 | 12.9% |
| Cc1ccc2oc(=O)c3cnn(CC(=O)N4CCN(c5cccc(Cl)c5)CC4)c3c2c1 | 0.74% |
| CCOc1ccc(C2C(C#N)=C(N)N(c3cccc([N+](=O)[O-])c3)C3=C2C(=O)CC(C)(C)C3)cc1 (stereo not given) | -5.19% |
| O=C(CSCc1cc2cccc3c2n(c1=O)CCC3)NCc1ccncc1 | 8.05% |
| CNC(=O)c1cc(F)ccc1Nc1cc(Nc2ccc(NC(C)=O)cn2)ncc1C(F)(F)F | 84.8% (active) |

| Structure (SMILES) | inhibition |
| --- | --- |
| Cc1ccc(C2=CC(c3ccccc3F)n3nnnc3N2)cc1 (stereo not given) | -31.7% |
| CC(C)(C)c1ccc(OCC(=O)Nc2ccccc2[N+](=O)[O-])cc1 | 2.77% |
| O=[N+]([O-])c1ccc2oc(-c3cccc(O)c3)nc2c1 | 73.9% (active) |
| O=C(c1ccc(Nc2nccc(-c3ccc4c(=O)[nH]c(C5CC5)nc4c3)n2)cc1)N1CCCC1 | -6.26% |
| CCCCOC(=O)C1=C(C)NC2=C(C(=O)CC(C)(C)C2)C1c1ccc(Cl)cc1Cl (stereo not given) | 1.21% |
| Fc1cnc(Nc2ccc(Cn3ccnc3)cc2)nc1-c1cccc(N2CCOCC2)c1 | 84.8% (active) |
| CCCOc1ccc2cc(-c3csc(N)n3)c(=O)oc2c1 | 59.4% (active) |
| CC(C)N(CC(=O)N1c2ccccc2CC1C)Cc1ccccc1 (stereo not given) | -1.32% |
| COc1cccc(C(=O)NC(=S)Nc2cccc(C(=O)O)c2)c1 | 30.7% |
| Clc1ccc(-n2ncc3c(NC4CCCCC4)ncnc32)cc1 | 10.8% |
| COc1cc(NC(=O)c2sc3nc(C)nc(N4CCN(C)CC4)c3c2C)cc(OC)c1 | 4.26% |
| Cc1cc(/C=C2/C(=N)N3C=CSC3=NC2=O)c(C)n1-c1ccccc1F | 86.4% (active) |
| c1ccc(-n2ncc3c(Oc4cccc5cccnc45)ncnc32)cc1 | 42.7% (active) |
| Cc1ccc2nc3c(nc2c1)C(=O)c1ccccc1-3 | 46.8% (active) |
| COc1ccccc1CN1CCC2(CCC(CNC(=O)C(C)C)O2)CC1 (stereo not given) | -13.5% |
| COc1ccc(/C=N/NC(=O)CN(C)c2ccccc2)cc1OC | -17.2% |
| Cc1cc(Cl)c(S(=O)(=O)N2CCCc3ccccc32)cc1OCC(N)=O | 4.13% |
| O=C(Nc1ccc2oc(-c3ccc(F)cc3)nc2c1)c1ccc([N+](=O)[O-])cc1 | 11.2% |
| CCc1ccccc1Nc1cc(C)nc2ncnn12 | -7.4% |
| CCC(Oc1ccccc1)C(=O)NC(C)C (stereo not given) | 12.4% |
| CCN1C(=O)/C(=C\c2ccc(OC)cc2)SC1=S | 6.61% |
| S=c1[nH]nc(N2CCOCC2)n1Cc1ccccc1 | 2.61% |
| Cn1c(SCC(=O)N2CCCCCC2)nnc1-c1ccncc1 | 5.85% |
| Fc1ccc(Nc2ncnc3ccc(I)cc23)cc1 | 25.1% |

| Structure (SMILES) | inhibition |
| --- | --- |
| Cc1c(C(c2ccc3c(c2)OCCO3)c2c(C)n(C)n(-c3ccccc3)c2=O)c(=O)n(-c2ccccc2)n1C | 1.2% |
| c1ccc(Nc2nc(Nc3ncccn3)nc3c2ncn3-c2ccccc2)cc1 | -25.3% |
| O=C(NCc1ccc(F)cc1)c1ccc2nc3[nH]c4ccccc4c3nc2c1 | 4.49% |
| CC(=O)c1ccc(N2CCN(c3cccc[n+]3C)CC2)cc1 | -8.59% |
| COC(=O)c1ccccc1Nc1c(-c2ccc(C)c(C)c2)c(=O)c1=O | 5.02% |
| Cc1nc(NCCCN2CCOCC2)cc(-c2ccccn2)n1 | 5.82% |
| COc1ccccc1N1CCN(C(=O)c2n[nH]c(=O)c3ccccc23)CC1 | 59% (active) |
| COc1ccccc1NC(=O)Cn1cnc2sc(C(=O)Nc3ccc(F)cc3Cl)c(C)c2c1=O | 10.1% |
| CCc1ccccc1NC(=O)c1ccc(F)c(S(=O)(=O)NC2CCCCCC2)c1 | -8.09% |
| CCCCN(C)Cc1c(O)c(Cl)cc2c(C)cc(=O)oc12 | 6.72% |
| COc1ccc(-c2cn3c4ccccc4n(N)c3n2)cc1 | 90% (active) |
| COc1ccc(Nc2ncnc3ccc(Br)cc23)cc1 | 33.4% (active) |
| CCOC(=O)/C(N=Nc1ccc2c(c1)OCCO2)=C(/O)c1ccc([N+](=O)[O-])cc1 | 88.1% (active) |
| CN1/C(=C/C(=S)C(C)(C)C)Sc2ccccc21 | -12.6% |
| CN(CC(=O)N1CCOCC1)c1ncnc2scc(-c3ccc(F)cc3)c12 | 2.08% |
| COc1ccc(CCNC(=O)c2cc(-c3ccccc3OC)n[nH]2)cc1OC | 2.42% |
| O=C(Nc1ccc2c(c1)OCCO2)Nc1nnc(N2CCCCCC2)s1 | -9.25% |
| CSCCOC(=O)c1[nH]c2c(c1C)C(=O)CC(c1cccs1)C2 (stereo not given) | 45.5% (active) |
| CS(=O)(=O)c1ccc(NCc2ccco2)cc1 | -0.14% |
| O=C(c1ccc([N+](=O)[O-])cc1)N1CCN(c2cccc(Cl)c2)CC1 | -1.04% |
| O=C(c1cc(Cl)ccc1Cl)N1CCN(c2ccc(F)cc2)CC1 | 10.3% |
| Oc1ccc(CCNc2nc(Nc3ccc(N4CCOCC4)cc3)nc3c2ncn3-c2ccccc2)cc1 | 9.04% |
| O=C(N/N=C/c1ccc2c(c1)OCO2)c1cc(O)c(O)c(O)c1 | 9.47% |
| O=C(CSc1nc2[nH]ncc2c(=O)n1-c1ccccc1)Nc1ccc(Br)cc1F | 8.04% |

| Structure (SMILES) | inhibition |
| --- | --- |
| O=C(NCc1cccnc1)C1CCCN(S(=O)(=O)c2ccc3[nH]c(=O)ccc3c2)C1 (stereo not given) | 6.17% |
| COC(=O)C(C)n1cnc2sc(-c3ccccc3)cc2c1=O (stereo not given) | -25.2% |
| COc1ccc(CCNC(=O)CCS(=O)(=O)c2cccc3cccnc23)cc1OC | 10.6% |
| Cc1nc2sc(C(c3ccc([N+](=O)[O-])cc3)N3CC(C)CC(C)C3)c(O)n2n1 (stereo not given) | 21.1% |
| CC(C)n1c(C2COc3ccccc3O2)nc2ncc(-c3ccncc3)cc21 (stereo not given) | 33% (active) |
| COc1ccc(N2CCN(S(=O)(=O)c3ccc(Cl)cc3)CC2)c([N+](=O)[O-])c1 | 6.09% |
| CCOc1ccc(-c2cc(C(=O)N/N=C\c3ccccc3O)[nH]n2)cc1OC | 1.39% |
| CCOC(=O)COc1ccc2cc(-c3nc4ccccc4s3)c(=O)oc2c1 | -4.53% |
| O=C(c1cc(-c2cccs2)on1)N1CCCC1 | -49.2% |
| Cc1cc(C(=O)N(Cc2ccccn2)c2nc3ccccc3s2)on1 | 69.7% (active) |
| Cn1c(Nc2nc(NCCN3CCOCC3)c3ncn(-c4ccccc4)c3n2)nc2ccccc21 | 25.9% |
| CC(NC(=O)C(C)(C)C)c1ccc(Br)cc1 (stereo not given) | 8.71% |
| Fc1ccc(-c2cnc3ccc(NC4CCOCC4)nn23)cc1Cl | 43.8% (active) |
| COc1ccc(-c2cn3cc(C(=O)O)ccc3n2)cc1 | 15.8% |
| Cn1nc(CC(=O)Nc2ccc(F)c(F)c2)c2ccccc2c1=O | 46.9% (active) |
| CC1=C(C(=O)NCc2cccs2)C2(CCCCC2)OC1=O | 13.8% |
| O=C(Nc1ccc2c3c(cccc13)CC2)c1cc([N+](=O)[O-])ccc1Br | 59.8% (active) |
| CC(=O)Nc1ccc(C(=O)N2CCN(c3cccc(Cl)c3)CC2)cc1 | -15.7% |
| c1ccc(CN2CCC(Nc3nc(-c4ccccc4)nc4c3ncn4C3CCCCC3)CC2)cc1 | 6.01% |
| CCOc1ccc(/C=C(\C#N)c2nc3ccccc3c(=O)[nH]2)cc1OC | -0.7% |
| O=[N+]([O-])c1ccc(S(=O)(=O)NCCSCc2ccco2)cc1 | 6.05% |
| COc1ccc(Cl)cc1C1=N/C(=C\c2coc3ccccc3c2=O)C(=O)O1 | 1.35% |
| CCCOc1ccc(N2C(=O)CC(N(CCC34CC5CC(CC(C5)C3)C4)C(C)=O)C2=O)cc1 (stereo not given) | 1.87% |
